# Reference: ChEMBL document CHEMBL2218924, “A broad activity screen in support of a chemogenomic map for kinase signalling research and drug discovery” (Biochem J, 2013)
# How the values were obtained:
# [1] = target: Serine/threonine-protein kinase SIK1 (Homo sapiens) (UniProt P57059); conditions: at 10 µM
# [2] = target: SRSF protein kinase 1 (Homo sapiens) (UniProt Q96SB4); conditions: at 1 µM
# [3] = target: SRSF protein kinase 1 (Homo sapiens) (UniProt Q96SB4); conditions: at 10 µM
# [4] = target: SRSF protein kinase 2 (Homo sapiens) (UniProt P78362); conditions: at 1 µM
# Sequence of SRSF protein kinase 2 (Homo sapiens) (P78362 whole entry, looked up): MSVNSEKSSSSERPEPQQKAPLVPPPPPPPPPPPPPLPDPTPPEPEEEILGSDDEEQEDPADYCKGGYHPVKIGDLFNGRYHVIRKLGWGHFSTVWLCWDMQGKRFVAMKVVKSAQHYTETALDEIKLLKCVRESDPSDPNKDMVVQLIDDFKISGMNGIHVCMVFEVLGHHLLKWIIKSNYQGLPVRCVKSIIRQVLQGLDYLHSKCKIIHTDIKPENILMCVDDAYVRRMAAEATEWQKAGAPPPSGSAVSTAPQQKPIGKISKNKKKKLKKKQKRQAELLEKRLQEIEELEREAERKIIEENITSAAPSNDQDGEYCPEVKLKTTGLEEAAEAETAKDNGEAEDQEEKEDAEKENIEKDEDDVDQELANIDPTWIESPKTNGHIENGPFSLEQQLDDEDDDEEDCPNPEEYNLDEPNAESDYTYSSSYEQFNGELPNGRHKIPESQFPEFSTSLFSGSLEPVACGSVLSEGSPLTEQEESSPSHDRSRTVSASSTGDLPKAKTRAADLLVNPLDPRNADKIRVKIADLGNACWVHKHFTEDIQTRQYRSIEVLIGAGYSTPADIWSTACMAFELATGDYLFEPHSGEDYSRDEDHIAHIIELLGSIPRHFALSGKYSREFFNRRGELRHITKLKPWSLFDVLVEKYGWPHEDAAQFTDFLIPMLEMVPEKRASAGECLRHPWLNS
# [5] = target: SRSF protein kinase 2 (Homo sapiens) (UniProt P78362); conditions: at 10 µM
# [6] = target: Serine/threonine-protein kinase 33 (Homo sapiens) (UniProt Q9BYT3); conditions: at 1 µM
# Sequence of Serine/threonine-protein kinase 33 (Homo sapiens) (Q9BYT3 whole entry, looked up): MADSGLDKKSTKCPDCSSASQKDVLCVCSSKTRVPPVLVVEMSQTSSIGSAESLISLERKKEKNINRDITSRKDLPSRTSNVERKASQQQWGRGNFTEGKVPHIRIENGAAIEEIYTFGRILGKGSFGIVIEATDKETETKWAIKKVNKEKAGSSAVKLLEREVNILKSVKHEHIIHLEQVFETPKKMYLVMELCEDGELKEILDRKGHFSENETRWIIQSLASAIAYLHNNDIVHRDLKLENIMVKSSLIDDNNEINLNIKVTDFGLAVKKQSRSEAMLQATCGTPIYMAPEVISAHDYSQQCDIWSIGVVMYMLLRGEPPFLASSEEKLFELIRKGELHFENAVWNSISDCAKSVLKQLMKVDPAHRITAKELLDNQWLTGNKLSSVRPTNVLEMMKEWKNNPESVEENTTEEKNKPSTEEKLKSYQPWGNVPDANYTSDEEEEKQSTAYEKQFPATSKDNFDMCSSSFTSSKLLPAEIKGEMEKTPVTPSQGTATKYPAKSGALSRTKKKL
# [7] = target: Serine/threonine-protein kinase 33 (Homo sapiens) (UniProt Q9BYT3); conditions: at 10 µM
# [8] = target: Serine/threonine-protein kinase PLK2 (Homo sapiens) (UniProt Q9NYY3); conditions: at 1 µM
# Sequence of Serine/threonine-protein kinase PLK2 (Homo sapiens) (Q9NYY3 whole entry, looked up): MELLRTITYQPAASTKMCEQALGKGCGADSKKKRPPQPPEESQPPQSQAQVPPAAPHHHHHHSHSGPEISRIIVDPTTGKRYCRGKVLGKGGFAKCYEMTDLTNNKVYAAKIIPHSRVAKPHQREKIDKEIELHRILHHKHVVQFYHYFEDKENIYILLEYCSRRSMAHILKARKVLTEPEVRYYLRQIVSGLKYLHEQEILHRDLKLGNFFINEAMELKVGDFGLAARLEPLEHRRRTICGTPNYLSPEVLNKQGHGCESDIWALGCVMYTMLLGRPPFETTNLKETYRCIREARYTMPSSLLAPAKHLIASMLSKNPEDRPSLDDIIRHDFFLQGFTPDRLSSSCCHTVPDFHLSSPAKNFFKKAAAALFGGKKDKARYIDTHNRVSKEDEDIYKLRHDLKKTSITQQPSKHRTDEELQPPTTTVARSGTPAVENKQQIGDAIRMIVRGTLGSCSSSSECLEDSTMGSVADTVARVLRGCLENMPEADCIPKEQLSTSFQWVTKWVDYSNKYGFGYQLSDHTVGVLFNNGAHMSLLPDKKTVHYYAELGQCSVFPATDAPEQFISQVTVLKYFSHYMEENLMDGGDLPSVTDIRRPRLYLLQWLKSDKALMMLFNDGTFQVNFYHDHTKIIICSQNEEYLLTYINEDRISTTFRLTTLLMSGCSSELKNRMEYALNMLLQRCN
# [9] = target: Serine/threonine-protein kinase PLK2 (Homo sapiens) (UniProt Q9NYY3); conditions: at 10 µM
# [10] = target: Tyrosine-protein kinase SYK (Homo sapiens) (UniProt P43405); conditions: at 1 µM
# Sequence of Serine/threonine-protein kinase SIK1 (Homo sapiens) (P57059 whole entry): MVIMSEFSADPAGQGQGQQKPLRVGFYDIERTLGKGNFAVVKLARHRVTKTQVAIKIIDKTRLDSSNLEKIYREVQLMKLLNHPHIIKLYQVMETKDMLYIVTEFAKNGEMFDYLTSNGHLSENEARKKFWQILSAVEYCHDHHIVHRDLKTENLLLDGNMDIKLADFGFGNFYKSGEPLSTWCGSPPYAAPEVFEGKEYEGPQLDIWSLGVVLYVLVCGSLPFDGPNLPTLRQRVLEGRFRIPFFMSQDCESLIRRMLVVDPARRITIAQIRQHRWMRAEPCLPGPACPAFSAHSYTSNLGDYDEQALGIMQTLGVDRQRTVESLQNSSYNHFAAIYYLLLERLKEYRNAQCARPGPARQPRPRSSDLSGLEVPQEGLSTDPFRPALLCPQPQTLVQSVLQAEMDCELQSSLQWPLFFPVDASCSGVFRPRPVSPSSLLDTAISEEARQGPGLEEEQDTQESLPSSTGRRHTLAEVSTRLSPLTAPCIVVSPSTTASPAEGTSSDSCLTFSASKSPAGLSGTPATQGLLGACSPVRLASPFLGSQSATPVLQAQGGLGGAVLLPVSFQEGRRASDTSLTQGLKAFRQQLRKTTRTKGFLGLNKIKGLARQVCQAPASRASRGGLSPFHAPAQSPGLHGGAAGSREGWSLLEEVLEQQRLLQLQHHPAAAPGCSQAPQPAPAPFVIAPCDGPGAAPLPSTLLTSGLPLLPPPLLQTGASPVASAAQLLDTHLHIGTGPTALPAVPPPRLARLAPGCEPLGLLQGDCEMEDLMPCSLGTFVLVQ
# Sequence of SRSF protein kinase 1 (Homo sapiens) (Q96SB4 whole entry): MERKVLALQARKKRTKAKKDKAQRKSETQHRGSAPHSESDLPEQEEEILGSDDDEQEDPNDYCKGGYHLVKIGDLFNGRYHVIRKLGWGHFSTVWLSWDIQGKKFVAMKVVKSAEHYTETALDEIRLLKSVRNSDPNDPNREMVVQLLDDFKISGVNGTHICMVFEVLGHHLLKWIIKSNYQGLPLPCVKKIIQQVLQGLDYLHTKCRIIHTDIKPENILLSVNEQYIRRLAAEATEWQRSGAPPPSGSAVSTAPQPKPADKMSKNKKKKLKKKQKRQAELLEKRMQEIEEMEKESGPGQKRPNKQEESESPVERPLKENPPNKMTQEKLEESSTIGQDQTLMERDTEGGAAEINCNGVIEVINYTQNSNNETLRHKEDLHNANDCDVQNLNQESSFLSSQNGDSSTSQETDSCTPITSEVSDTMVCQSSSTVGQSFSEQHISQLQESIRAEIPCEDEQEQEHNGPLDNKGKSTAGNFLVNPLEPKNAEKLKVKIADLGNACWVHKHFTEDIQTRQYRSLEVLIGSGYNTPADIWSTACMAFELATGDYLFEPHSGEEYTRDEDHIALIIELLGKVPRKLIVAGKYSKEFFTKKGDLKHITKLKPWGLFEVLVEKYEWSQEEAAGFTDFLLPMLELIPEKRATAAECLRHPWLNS
Compound,residual activity [1] [%],residual activity [2] [%],residual activity [3] [%],residual activity [4] [%],residual activity [5] [%],residual activity [6] [%],residual activity [7] [%],residual activity [8] [%],residual activity [9] [%],residual activity [10] [%]
O=C1NC(=O)/C(=C/c2ccc3c(c2)OC(F)(F)O3)S1,119,118,98,102,84,106,109,112,95,121
Cn1cnc2cc3c(Nc4cccc(Br)c4)ncnc3cc21,9,100,91,94,87,93,95,106,98,129
O=c1cc(-c2cccc3c2Sc2ccccc2S3)oc(N2CCOCC2)c1,83,101,83,107,91,97,87,93,96,104
Cc1ccc(NC2=CC(=O)c3sc(C)nc3C2=O)cc1,91,97,96,98,87,88,92,95,93,99
O=C(Nc1cccc(Nc2nccc(Nc3cccc(C(F)(F)F)c3)n2)c1)C1CC1,50,107,87,96,90,102,89,102,73,79
COc1ccc(CNc2nc(N(CCO)CCO)nc3c2ncn3C(C)C)cc1,78,95,67,86,65,96,83,91,94,94
NC(=O)c1ccc2[nH]c(-c3ccc(Oc4ccc(Cl)cc4)cc3)nc2c1,107,94,64,81,76,96,85,90,93,109
CO[C@H]1C[C@@H]2CC[C@@H](C)[C@@](O)(O2)C(=O)C(=O)N2CCCC[C@H]2C(=O)O[C@H]([C@H](C)C[C@@H]2CC[C@@H](O)[C@H](OC)C2)CC(=O)[C@H](C)/C=C(\C)[C@@H](O)[C@@H](OC)C(=O)[C@H](C)C[C@H](C)/C=C/C=C/C=C/1C,81,103,108,99,92,92,107,104,103,106
Nc1nc(Nc2ccc(S(N)(=O)=O)cc2)nn1C(=S)Nc1c(F)cccc1F,-2,-2,7,3,-3,77,26,71,26,16
COc1ccc(C(=O)Nc2sc3c(c2C(N)=O)CCCC3)cc1OC,91,84,95,89,89,91,97,98,97,126
O=C1c2ccccc2-[n+]2ccc3c([nH]c4ccccc43)c21,104,90,93,101,87,86,86,95,101,93
O=C1NC(=O)/C(=C\c2ccc3nccnc3c2)S1,83,99,49,96,58,86,53,94,73,104
CC#CC(=O)Nc1cc2c(Nc3ccc(F)c(Cl)c3)ncnc2cn1,77,91,100,88,88,94,98,97,93,117
CCN(CC)CCCCN1c2ccccc2Oc2ccc(Cl)cc21,59,101,117,104,82,107,109,109,104,137
Nc1ccc2ncnc(NCCc3ccc(Oc4ccccc4)cc3)c2c1,75,117,114,114,70,104,91,106,104,93
Cc1ccc(S(=O)(=O)/C=C/C#N)cc1,97,101,93,95,95,103,96,98,85,104
CC(C)n1cnc2c(NCc3ccccc3)nc(NCCCO)nc21,100,78,37,93,37,93,71,94,88,103
CCC(=O)Nc1ccc2ncnc(Nc3cccc(Br)c3)c2c1,13,102,98,89,74,91,98,104,98,125
Oc1ccc(-c2nc(-c3ccc(F)cc3)c(-c3ccncc3)[nH]2)cc1,65,123,110,118,76,105,94,105,104,109
CNc1cc2c(Nc3cccc(Br)c3)ncnc2cn1,57,93,97,98,92,96,93,106,89,117
COc1cc2ncnc(Nc3ccc(O)c(Br)c3)c2cc1OC,22,103,100,93,88,76,45,93,85,99
O=C(O)c1ccc2c3c1cccc3c(=O)n1c3ccccc3nc21,83,78,21,91,33,99,59,100,94,100
N#Cc1cnc2cnc(NCc3cccnc3)cc2c1Nc1ccc(F)c(Cl)c1,97,100,78,102,76,99,77,101,101,2
O=C(Nc1cccc(Nc2cc(Nc3cccc(C(F)(F)F)c3)ncn2)c1)C1CC1,104,96,88,90,84,99,97,100,90,112

Compound,residual activity [1] [%],residual activity [2] [%],residual activity [3] [%],residual activity [4] [%],residual activity [5] [%],residual activity [6] [%],residual activity [7] [%],residual activity [8] [%],residual activity [9] [%],residual activity [10] [%]
c1ccc2c(-c3ccncc3)c[nH]c2c1,85,108,108,89,97,98,93,107,94,–
Oc1ccc(Nc2nc(-c3ccc(Cl)cc3)cs2)cc1,111,105,111,116,87,105,100,110,100,117
Cc1nc2cc3nc(-c4cccs4)cnc3cc2n1C,88,99,107,98,86,106,100,102,95,131
Nc1cccc(-c2cc3c(Oc4cccc(O)c4)ncnc3[nH]2)c1,2,103,80,101,71,90,61,96,65,18
COc1cc2ncnc(Nc3ccc(Oc4ccccc4)cc3)c2cc1OC,8,106,90,105,90,98,88,104,105,110
CC(=O)O/N=C1\C(=C2\C(=O)Nc3cc(Br)ccc32)Nc2ccccc21,3,106,100,102,78,98,79,104,98,80
COc1cccc(-c2cc(=O)c3ccccc3o2)c1N,124,104,109,104,88,100,97,108,104,104
Oc1c2ccccc2c2c3c(cccc13)N=N2,48,98,87,97,57,61,16,85,61,–
CC(C)n1cnc2/c(=N/c3cccc(Cl)c3)nc(NCCO)[nH]c21,28,41,-2,27,2,78,28,61,22,79
Ic1cccc(CSc2nnc(-c3ccncc3)o2)c1,100,97,102,88,79,86,80,97,97,98
Cc1nc(-c2ccccc2)c(-c2ccncc2)o1,100,111,109,98,81,103,102,108,104,112
COc1cc2ncc(-c3ccccc3)nc2cc1OC,–,–,–,–,90,–,–,–,–,–
Cc1cncc2cccc(S(=O)(=O)N3CCCN(C(=O)CN)C[C@H]3C)c12,90,–,–,94,94,–,–,–,93,–
Cc1cc(Nc2nc(-c3ccccc3)nc3ccccc23)n[nH]1,10,73,15,67,17,77,24,–,56,16
Cc1cccc(-c2[nH]c(C(C)(C)C)nc2-c2ccc3c(c2)OCO3)n1,62,–,–,106,98,93,–,105,100,–
COc1ccc(OC)c2c(=S)c3ccccc3[nH]c12,–,91,88,97,82,94,77,89,91,94
Oc1n[nH]c2nnc(-c3c(-c4ccccc4)nn4ccccc34)cc12,89,97,96,101,98,95,86,97,99,106
Cn1nc2c3c(cccc31)C(=O)c1ccccc1-2,64,101,89,100,71,87,74,100,89,96
O=Nc1c(-c2c(O)[nH]c3ccccc23)[nH]c2ccccc12,8,90,66,96,67,43,8,97,82,49
c1ccc(-c2n[nH]cc2-c2ccnc3ccccc23)nc1,104,106,108,–,87,97,94,102,96,–
COc1cc2ncnc(Nc3ccc(NC(=O)c4ccccc4)cc3)c2cc1OC,18,–,–,107,103,109,108,–,85,–
O=C1Nc2ccc(Br)cc2/C1=C\c1cc2c([nH]1)CCCC2,107,–,–,–,–,–,–,105,99,123
COc1ccc(S(=O)(=O)N(CCO)c2ccccc2CN(C)C/C=C/c2ccc(Cl)cc2)cc1,79,117,96,105,81,93,91,–,99,97
Cn1cc(/C=C2\C(=O)Nc3ccc(S(N)(=O)=O)cc32)c2ccccc21,11,39,13,36,13,22,10,94,65,38

Compound,residual activity [1] [%],residual activity [2] [%],residual activity [3] [%],residual activity [4] [%],residual activity [5] [%],residual activity [6] [%],residual activity [7] [%],residual activity [8] [%],residual activity [9] [%],residual activity [10] [%]
O=C1Nc2cc(Br)ccc2/C1=C1/Nc2ccccc2/C1=N\O,8,98,84,88,70,73,72,97,96,70
N#C/C(=C(\N)Sc1ccc(N)cc1)c1ccccc1C(F)(F)F,85,99,99,108,82,92,93,100,98,73
CCN(CC)C(=O)c1ccc(Nc2nc(OCC3CCCCC3)c3nc[nH]c3n2)cc1,4,–,43,74,31,82,18,–,–,64
CCOc1cc2ncnc(Nc3cccc(Br)c3)c2cc1OCC,102,83,91,102,91,–,92,99,88,111
Nc1n[nH]c2nnc(-c3c(-c4ccccc4)nn4ccccc34)cc12,63,92,69,100,83,96,86,99,96,92
Cc1cc2ncc(-c3ccccc3)nc2cc1C,110,108,97,104,102,100,98,101,106,125
CO[C@@H]1[C@H](N(C)C(=O)c2ccccc2)C[C@H]2O[C@]1(C)n1c3ccccc3c3c4c(c5c6ccccc6n2c5c31)C(=O)NC4,2,78,55,64,48,25,13,100,86,2
O=c1c2ccccc2[nH]c(=S)n1CCN1CCC(=C(c2ccc(F)cc2)c2ccc(F)cc2)CC1,80,81,81,108,97,103,99,113,101,125
c1ccc(-c2n[nH]c3c2oc2ccccc23)cc1,8,–,–,98,89,94,81,94,89,115
CO[C@H]1[C@@H](OC)C[C@H](C)[C@@H](OC)C2=CC(=O)C=C(NC(=O)/C(C)=C/C=C/[C@H](OC)[C@@H](OC(N)=O)/C(C)=C/[C@@H]1C)C2=O,54,104,102,104,91,98,98,100,91,110
O=C1Nc2ccccc2/C1=C1/Nc2ccccc2/C1=N\OCCC(O)CO (stereo unspecified),30,–,–,80,38,37,7,–,76,32
O=C1NC(=O)c2cc(Nc3ccc(F)cc3)c(Nc3ccc(F)cc3)cc21,0,102,93,96,95,95,101,97,96,118
CN(C)CCCn1cc(C2=C(c3c[nH]c4ccccc34)C(=O)NC2=O)c2ccccc21,11,130,63,–,57,79,24,113,88,120
CC(=O)c1ccc(N2CCOCC2)cc1O,5,98,–,98,95,92,105,103,98,129
CC[n+]1c(/C=C/N(C)c2ccccc2)n(-c2ccccc2)c2ccc(-c3nc4ccccc4s3)cc21,125,114,124,106,99,89,82,91,95,103
O=[N+]([O-])c1ccc(-c2nc(-c3ccc(F)cc3)c(-c3ccncc3)[nH]2)cc1,106,109,109,98,85,104,101,103,104,118
CN(C)c1ccc(/C=C2\C(=O)Nc3ccccc32)cc1,88,97,101,108,85,–,78,106,98,123
COc1cc2ncnc(N3CCN(C(=O)Nc4ccc(Oc5ccccc5)cc4)CC3)c2cc1OC,87,103,105,102,95,88,96,107,101,101
N#CCCc1ccc2c(c1)-c1[nH]c3ccc([N+](=O)[O-])cc3c1CC(=O)N2,–,–,–,–,–,100,52,–,–,56
C[C@@H](N)[C@H]1CC[C@H](C(=O)Nc2ccncc2)CC1,115,95,103,103,113,106,–,100,101,110
N#CC(C#N)=C(N)/C(C#N)=C/c1ccc(O)cc1,75,100,95,–,–,97,97,–,63,116
O=C1NC(=O)c2c1c1c3ccccc3[nH]c1c1[nH]c3cc(Br)ccc3c21,83,82,96,83,77,94,88,93,94,104
